We go through 103 molecules from PubChem BioAssay AID1209 (Sanford-Burnham Center for Chemical Genomics, 2008).

The term inhibition denotes the drop in the measured response relative to a control, in per cent.

The structures appear in SMILES notation. Where “and” joins values, the source holds several entries; their conditions need not be identical. Equal entries are not always repeated. The campaign covered roughly 190,000 compounds. About 810 (0.43%) were called active. Rule as the data show it: active = inhibition above about 50%; inactive = the rest. The full list was thinned out, with actives kept by preference.

For the assay, the target named is Mannose-6-phosphate isomerase (Homo sapiens) (UniProt P34949). Briefly: MPI enzyme activity inhibition – biochemical, fluorescence intensity, coupled assay, primary screen (AID 1209).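 Also: plate controls were DMSO vehicle for no effect and wells lacking substrate for full effect.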 The settings on record: purified PMI enzyme, at 20 µM, active compounds read high.
Sequence of Mannose-6-phosphate isomerase (Homo sapiens) (P34949 whole entry, looked up): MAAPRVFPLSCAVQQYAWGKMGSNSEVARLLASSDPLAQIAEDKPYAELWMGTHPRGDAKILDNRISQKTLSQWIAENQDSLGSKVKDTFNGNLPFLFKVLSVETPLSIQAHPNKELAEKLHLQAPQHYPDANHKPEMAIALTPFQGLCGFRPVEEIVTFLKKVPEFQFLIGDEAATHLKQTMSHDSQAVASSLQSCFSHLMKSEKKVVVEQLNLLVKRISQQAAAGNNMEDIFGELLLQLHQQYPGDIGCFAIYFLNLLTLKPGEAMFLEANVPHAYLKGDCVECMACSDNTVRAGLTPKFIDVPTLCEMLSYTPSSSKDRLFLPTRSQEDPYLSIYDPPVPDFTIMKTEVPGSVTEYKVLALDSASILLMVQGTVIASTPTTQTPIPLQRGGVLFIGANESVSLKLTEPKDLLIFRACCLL
For `Oc1c(/C=N/c2ncn[nH]2)ccc2ccccc12`, the inhibition was 14.9% (inactive).

In the case of `c1ccc(C2COC(c3cccs3)=N2)cc1` (stereo not drawn), the inhibition was 9.4% (inactive).

On to `COc1cc(C(=O)O/N=C2\C=CC(=O)C=C2C)cc(OC)c1OC`, for which the inhibition was 46.4% (inactive).

With `Cc1ccc2nc(SCC(=O)NC(=O)NCc3ccco3)[nH]c2c1`, the inhibition was 6.4% (inactive).

As to `COc1ccc(NC(=O)/C=C/c2ccc(OC)c(OC)c2)cn1`, the inhibition is -4.6% (inactive).

Turning to `Cc1c(C(=O)O)c(C(=O)O)nc2ccc(N3CCOCC3)cc12`, the inhibition is 56.4% (active).

Regarding `Cc1ccc2c(c1)C(=O)CCN2`, the inhibition is -1.2% (inactive).

Take `COc1cc(C2C3=C(CC(C)(C)CC3=O)OC3=C2C(=O)CC(C)(C)C3)cc([N+](=O)[O-])c1O`: the inhibition is 0.1% (inactive).

As to `S=C1NC2(CCCC2)Nc2ccccc21`, the inhibition was -71.4% (inactive).

As for `CN1CSC2=C(C#N)C(c3cccc(OCc4ccccc4)c3)CC(=O)N2C1` (stereo not drawn), the inhibition was 29.7% (inactive).

On to `CCOc1ccc(OCC)c(NC(=O)CN2CCN(c3cccc(C)c3)CC2)c1`, for which the inhibition is 16.7% (inactive).

Take `Cc1ccc(-n2nc3ccc(N)cc3n2)cc1`: the inhibition was 38.7% (inactive).

Take `O=C(NC1CCCCC1)c1sc(=S)n2c1[nH]c(=O)c1ccccc12`: the inhibition was 51.2% (active).

As for `COCC(=O)N(C)c1nnc(-c2cnccn2)s1`, the inhibition is -3.9% (inactive).

As for `COc1cc2c(C#N)c(N3CCN(C)CC3)nc(N)c2c(N)n1`, the inhibition is 42.5% (inactive).

Turning to `COC(=O)c1ccc(OC(=O)c2ccco2)cc1`, the inhibition is -5% (inactive).

`COc1ccc(/C=C2\N=C(C)N(c3ccc(C(=O)O)cc3)C2=O)cc1OC`: the inhibition was -0.2% (inactive).

In the case of `CCc1cc(C(=O)NNC(=S)Nc2ccccc2C)cs1`, the inhibition is -8.6% (inactive).

On to `CCCC(=O)n1nc(-c2cccnc2)nc1NCc1ccccc1`, for which the inhibition was 3.3% (inactive).

As for `O=c1cc(-c2ccc(O)cc2)oc2c([C@@H]3O[C@H](CO)[C@@H](O)[C@H](O)[C@H]3O)c(O)c([C@@H]3O[C@H](CO)[C@@H](O)[C@H](O)[C@H]3O)c(O)c12`, the inhibition is -0.7% (inactive).

Take `CCc1ccc2c(c1)CCCN2C(=O)c1ccccc1C(=O)O`: the inhibition was 0.4% (inactive).

`CCc1c(C(C)S(=O)(=O)c2ccccc2)[nH]c(=O)n1CC` (stereo not drawn): the inhibition was -38% (inactive).

Consider `COc1cc(OC)c(C2CC(=O)N3CN(C)CSC3=C2C#N)cc1OC` (stereo not drawn), for which the inhibition is 59.9% (active).

As to `N#CCc1c(C#N)c(N)nc(N2CCN(c3ccc(F)cc3)CC2)c1C#N`, the inhibition is 2.2% (inactive).

With `Fc1ccc(NC(=S)Nc2ccc3nccnc3c2)cc1`, the inhibition is 56.3% (active).

As for `COC(=O)c1ccc(C2C(Oc3ccc(OC)cc3)C(=O)N2CCc2ccc(F)cc2)cc1` (stereo not drawn), the inhibition was -0.6% (inactive).

`C=CCn1c(SCC(=O)N2CCCCC2)nnc1-c1ccncc1`: the inhibition was -1.3% (inactive).

In the case of `CCOC(=O)Cc1csc(-n2sc3ccccc3c2=O)n1`, the inhibition is 98.9% (active).

In the case of `CC(=O)N1CCN(C(=S)c2ccc(-c3ccc(Cl)cc3)o2)CC1`, the inhibition was 63.9% (active).

Consider `O=C(/C=C/c1ccc(Cl)cc1)NC(=S)Nc1ccc(CN2CCOCC2)cc1`, for which the inhibition is 20.8% (inactive).

In the case of `CCOC(=O)C1=C(C)NC(C)=C(C(=O)OC)C1c1cccc([N+](=O)[O-])c1` (stereo not drawn), the inhibition is 13.5% (inactive) and 1.6% (inactive).

With `Cc1ccc(NC(=S)N(CCCN2CCOCC2)Cc2ccco2)cc1`, the inhibition was -2% (inactive).

As for `Cc1c(Br)cc(C(=O)OC2CCN(C)CC2)c(C)c1C`, the inhibition was -1.2% (inactive).

`CCc1ccc(C(=O)COC(=O)c2nn(C)c(=O)c3ccccc23)cc1`: the inhibition was -3.7% (inactive).

`Cc1cc(C(=O)N2CCCC(C(=O)c3cccc4ccccc34)C2)nc(C)n1` (stereo not drawn): the inhibition is 6.1% (inactive).

Turning to `CCOc1ccccc1CN1CCN(S(=O)(=O)CC)CC1`, the inhibition was 3.5% (inactive).

Consider `N#C/C(=C/c1ccc(CNS(=O)(=O)c2ccccc2)o1)C(=O)NCc1ccccc1`, for which the inhibition is 7.8% (inactive).

In the case of `CCN(CC)S(=O)(=O)c1ccc(NC(=O)c2cc(-c3cccs3)nc3ccccc23)cc1`, the inhibition is -4.8% (inactive).

As to `C#CCOCCOCCOCCNc1nc(N2CCN(C(=O)[C@H]([C@@H](C)CC)n3cc(CCCN=C(N)N)nn3)CC2)nc(N2CCN(C(=O)[C@H](C)n3cc(CCCN=C(N)N)nn3)CC2)n1`, the inhibition was -22.8% (inactive).

Turning to `S=C(NCCN1CCOCC1)N/N=C/c1ccccc1`, the inhibition is 2% (inactive).

Take `CC(=O)CC(C)=NCCN=C(C)CC(C)=O`: the inhibition was -3.7% (inactive).

With `Cc1nnsc1SC(C)C(=O)O` (stereo not drawn), the inhibition is 64.6% (active).

With `CCCCNC(=S)Nc1cccc2cnccc12`, the inhibition is 5.6% (inactive).

`CCOC(=O)N1CCN(S(=O)(=O)Cc2ccccc2)CC1`: the inhibition was 104% (active).

As to `CCCCNS(=O)(=O)c1ccc(NC(=O)C(Sc2ccccc2)c2ccccc2)cc1` (stereo not drawn), the inhibition was 23.4% (inactive).

In the case of `O=C(CSc1ncn[nH]1)Nc1ccc(Br)cc1F`, the inhibition was 6% (inactive).

Take `Cc1[nH]n(-c2ccccc2)c(=S)c1C=Nc1ccc([N+](=O)[O-])cc1`: the inhibition was 69.1% (active).

Take `COc1c(C(O)CC(C)C)ccc2c1C(=O)OCc1cc(C)cc(O)c1O2` (stereo not drawn): the inhibition was 23.7% (inactive).

With `CCOC(=O)c1sc(/N=C/N(C)C)nc1C`, the inhibition is -4.1% (inactive).

Regarding `CC(C)NS(=O)(=O)c1ccc(OCC(=O)NC(C)c2ccccc2)cc1` (stereo not drawn), the inhibition was 2.2% (inactive).

Take `COc1c(Cl)cc(Cl)cc1C(=O)Nc1ccc(NC(C)=O)cc1`: the inhibition was 7.9% (inactive).

For `CC(C)(Cl)C1Cc2cc3ccc(=O)oc3cc2O1` (stereo not drawn), the inhibition is 6.2% (inactive).

As for `CC(C)(C)C1=CC(=O)C(=O)C(C(C)(C)C)=C1`, the inhibition was 61.2% (active).

On to `C/C(N)=C(/C#N)C(=O)CSc1nn(-c2ccc(Cl)cc2)c(=S)s1`, for which the inhibition is 5.6% (inactive).

For the molecule `CN(C)C(=O)COc1ccc(Br)cc1`, the inhibition was 8.1% (inactive).

With `COc1ccc(O)c(/C=N/c2sc(C)c(C)c2C#N)c1`, the inhibition is 53.8% (active).

With `Cc1nn(C(C)CC(=O)O)c(C)c1Br` (stereo not drawn), the inhibition is -0.1% (inactive).

For `COC(=O)c1sc(=S)n(-c2ccccc2OC)c1N`, the inhibition was 0.3% (inactive).

For `CC1CCN(CC(=O)N2c3ccccc3CC2C)CC1` (stereo not drawn), the inhibition was -23.2% (inactive).

As to `CCOC(=O)Cc1csc(NC(=O)C(C)(C)CC)n1`, the inhibition was -7.2% (inactive).

Regarding `CC(C)CCOc1ccc(C(=O)O)cc1`, the inhibition is 7.9% (inactive).

For the molecule `COc1cccc(NC(=S)N2CCN(c3ccccn3)CC2)c1`, the inhibition was 12.3% (inactive).

Consider `Cc1nc(SC(C(=O)c2ccccc2)c2ccccc2)n[nH]1` (stereo not drawn), for which the inhibition is 2% (inactive).

Take `O=C(CCN1CCOCC1)c1ccc(Br)cc1`: the inhibition was 60.4% (active).

On to `CCOC(=O)c1c(N)sc(C(=O)N(C)C)c1C`, for which the inhibition was -5% (inactive).

`CCC(C)/C(C)=N/NC(=O)c1ccc(COc2ccc(Cl)c(C)c2)cc1` (stereo not drawn): the inhibition was 13.9% (inactive).

With `CC1=NOC(=O)/C1=C\c1ccc(-c2ccc(Cl)c(C(=O)O)c2)o1`, the inhibition was 66.6% (active).

Turning to `Cc1ccc(C(=O)N/N=C/c2ccc(-c3ccccc3[N+](=O)[O-])o2)cn1`, the inhibition was 52.2% (active).

Consider `CCN(C(=S)Nc1ccc(Oc2ccccc2)cc1)c1ccccc1`, for which the inhibition is 3.3% (inactive).

In the case of `CC[n+]1c(C)sc2c3ccsc3ccc21`, the inhibition was 66.7% (active).

For the molecule `CC(NC(=O)C(=O)N/N=C\c1cccc([N+](=O)[O-])c1)c1ccccc1` (stereo not drawn), the inhibition is 10.5% (inactive).

As to `CN1CCN(C(=O)c2cc(-c3ccco3)on2)CC1`, the inhibition was -0.9% (inactive).

With `O=[N+]([O-])c1ccc(N/N=C/c2ccc(O)c(O)c2O)c(S(=O)(=O)N2CCOCC2)c1`, the inhibition is 82.3% (active).

Consider `FC(F)(F)c1ccc2c(c1)n(Cc1ccccc1)c1[n+]2CCCCC1`, for which the inhibition was 63.9% (active).

For the molecule `Cc1ccc(NC(=S)N(CCCN2CCC(C)CC2)Cc2ccco2)cc1C`, the inhibition is -3.2% (inactive).

For `CCc1nn(C(C)C(=O)N2CCN(Cc3ccccc3)CC2)c(=O)c2cc3occc3n12` (stereo not drawn), the inhibition was 16.5% (inactive).

As to `COc1ccc(C2=C(N)c3ccccc3C2=O)cc1`, the inhibition is 3.9% (inactive).

For `CCCCCCCCc1nnc(NC(=O)c2ccco2)s1`, the inhibition is 2.7% (inactive).

As for `CC(OC(=O)c1ccc2ncsc2c1)C(=O)NCc1ccccc1` (stereo not drawn), the inhibition is 15.5% (inactive).

For the molecule `CN(Cc1ccccc1)C(=S)Nc1cccnc1`, the inhibition was 0.8% (inactive).

Take `COc1ccc(C(=O)NC(=S)NCC2CCCO2)cc1` (stereo not drawn): the inhibition was 2.8% (inactive).

For the molecule `CCc1cccc(C)c1NC(=S)NCC1CCN(c2ccc(OC)cc2)C1` (stereo not drawn), the inhibition is 55% (active).

Turning to `COc1cc([N+](=O)[O-])ccc1NC(=O)/C=C/C(=O)O`, the inhibition was -26.7% (inactive).

As for `COc1ccc(F)cc1C(=O)C1CCCN(Cc2ccc(Oc3ncccn3)cc2)C1` (stereo not drawn), the inhibition was -3.3% (inactive).

`Oc1c(CN2CCOCC2)ccc2ccccc12`: the inhibition is 50.8% (active).

Turning to `Oc1c(/C=N/Nc2cccc3cccnc23)ccc2ccccc12`, the inhibition was -30.2% (inactive).

Turning to `CC(OC(=O)C1=COCCO1)C(=O)Nc1cc(S(=O)(=O)N2CCCCC2)ccc1Cl` (stereo not drawn), the inhibition was -6.3% (inactive).

On to `CCc1c(C)sc(NC(=O)C2CCCCC2C(=O)O)c1C(N)=O` (stereo not drawn), for which the inhibition is 72.1% (active).

Take `CC(/C=C/c1ccccc1)NC(N)=O` (stereo not drawn): the inhibition was -3.3% (inactive).

In the case of `Cc1cc(F)ccc1S(=O)(=O)N1CCCOC1CNC(=O)C(=O)NCc1ccco1` (stereo not drawn), the inhibition is -3.1% (inactive).

For the molecule `NNC(=O)CNc1cccc(Cl)c1`, the inhibition was -2.4% (inactive).

Regarding `CCNc1nc(NCC)nc(N/N=C/c2ccc(O)c(O)c2)n1`, the inhibition was 61.4% (active).

Take `Cc1cc(C)n2cc(CSc3ccccn3)nc2n1`: the inhibition was -5.1% (inactive).

For `CCOc1ccc(NC(=S)Nc2ccc3nsnc3c2)cc1`, the inhibition was 46.4% (inactive).

For `C/C(=C\C(=O)OCC(=O)NCc1ccccc1)C(=O)OCC(=O)NCc1ccccc1`, the inhibition is 6% (inactive).

As to `CC(C)(C)c1cc(CCC(=O)NN)cc(C(C)(C)C)c1O`, the inhibition is -6.6% (inactive).

In the case of `CCn1cc(C(=O)OCC(=O)c2cc(C)n(-c3cccc(C(F)(F)F)c3)c2C)c(=O)c2ccc(C)nc21`, the inhibition is -6.6% (inactive).

As for `CCc1ccccc1N(C(=O)Cn1nnc2ccccc21)C(C(=O)NCCOC)c1ccco1` (stereo not drawn), the inhibition was 3.9% (inactive).

For the molecule `O=C(Nc1ccc(Cl)cc1)NC1CCCc2ccccc21` (stereo not drawn), the inhibition was 2.6% (inactive).

Regarding `CCOC(=O)CSc1nc2ccccc2c(=O)n1CC1COc2ccccc2O1` (stereo not drawn), the inhibition was -3.8% (inactive).

Regarding `COc1ccc(NC(=S)Nc2ccc3nsnc3c2)cc1`, the inhibition is 64.2% (active).

Regarding `Cc1cccc(CSC2=NCCN2C(=O)C2CC2)c1`, the inhibition is 5.8% (inactive).

Take `COc1ccccc1NS(=O)(=O)c1ccc2oc(SCc3ccc(C#N)cc3)nc2c1`: the inhibition is 23.3% (inactive).
